From PubChem BioAssay (NCI)
Several values for one entry are separate records, joined by “and”; a condition that tells them apart may be missing. Identical values can stand only once. About 83,000 compounds went through this panel and 20% of them were active in at least one assay; those are over-represented in the sample as a whole.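 For each line, cells grew in 96-well plates with the test compound present at a single concentration for 48 hours.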 Activity calls are given as the source filed them. Rule for the calls: active = growth percent below 10; inactive = the rest.

Columns and labels:
Test in all cases: NCI-60 one-dose screen, 48 h (100 = growth as untreated, 0 = no growth, -100 = all killed)
[1] = system: HCT-15 colon; conditions: 10 µM unless noted
[2] = system: HT29 colon; conditions: 10 µM unless noted
[3] = system: SNB-75 CNS; conditions: 10 µM unless noted
[4] = system: SNB-19 CNS; conditions: 10 µM unless noted
[5] = system: U251 CNS; conditions: 10 µM unless noted
[6] = system: PC-3 prostate; conditions: 10 µM unless noted
[7] = system: SK-MEL-5 melanoma; conditions: 10 µM unless noted
[8] = system: UACC-62 melanoma
[9] = system: LOX IMVI melanoma; conditions: 10 µM unless noted
[10] = system: SK-MEL-2 melanoma; conditions: 10 µM unless noted
[11] = system: EKVX NSCLC; conditions: 10 µM unless noted
[12] = system: UO-31 renal; conditions: 10 µM unless noted
[13] = system: TK-10 renal
[14] = system: ACHN renal; conditions: 10 µM unless noted
[15] = system: CAKI-1 renal; conditions: 10 µM unless noted
[16] = system: A498 renal; conditions: 10 µM unless noted
[17] = system: CCRF-CEM leukemia; conditions: 10 µM unless noted
[18] = system: MOLT-4 leukemia; conditions: 10 µM unless noted
[19] = system: SR leukemia; conditions: 10 µM unless noted
[20] = system: SK-MEL-28 melanoma; conditions: 10 µM

Measured: growth

CC[C@@]1(O)C[C@H](OC2CC(N(C)C)C(O)C(C)O2)c2c(O)c3c(c(O)c2[C@H]1OC1CC(N(C)C)C(O)C(C)O1)C(=O)c1cccc(O)c1C3=O (stereo partly specified)
active: [1] -49.7% | [2] -39% | [3] -94.6% | [4] 5.62% | [5] -21.9% | [6] -61.8% | [7] -89% | [8]; 10 µM -63.2% | [9] -36.2% | [10] -54.5% | [11] 4.27% | [12] -33.9% | [13]; 10 µM -24.9% | [14] -31% | [15] -9.18% | [16] -68% | [17] -37.7% | [18] -10.5% | [19] -7.1%

C[C@]12CC[C@H](O)CC1=CC[C@@H]1[C@@H]2CC[C@]2(C)C(=O)CC[C@@H]12
inactive: [1] 99.7% | [2] 81.5% | [3] 71.6% | [4] 95% | [5] 101% | [6] 79.2% | [7] 92.9% | [8]; 10 µM 92.9% | [9] 102% | [10] 95.3% | [11] 85.7% | [12] 80.6% | [13]; 10 µM 96.2% | [14] 108% | [15] 87.3% | [16] 92% | [17] 76.3% | [18] 89%
active: [19] -4.91%

Oc1cccc2cccnc12
inactive: [1] 64.3% and 110% and 97.1% | [2] 51.8% and 106% | [3] 101% and 106% and 89.6% | [4] 95.1% and 108% and 102% | [5] 72.3% and 99.1% and 106% | [6] 86.9% and 97.3% and 92.3% | [7] 97.2% and 99.9% and 110% | [8]; 10 µM 97.2% and 94.1% | [9] 71.9% and 99.1% and 107% | [20] 97.2% and 107% and 106% | [10] 99% and 102% and 101% | [11] 93% and 110% and 103% | [12] 74.2% and 94.4% and 80.2% | [13]; 10 µM 113% and 98.5% and 104% | [14] 83.5% and 117% and 96% | [15] 103% and 100% and 107% | [16] 137% and 99.4% and 83.7% | [17] 48.8% and 99.2% and 96% | [18] 60.2% and 110% and 97.8% | [19] 40.1% and 105% and 57.7%

NCCc1ccc(OCc2ccccc2)c(OCc2ccccc2)c1
active: [19] -27.5%
inactive: [1] 75.3% | [2] 55% | [3] 63.9% | [4] 94.5% | [5] 44.3% | [6] 74.1% | [7] 89.3% | [8]; 10 µM 95.9% | [9] 63.2% | [20] 97.3% | [10] 87.4% | [12] 51.2% | [13]; 10 µM 107% | [14] 71.1% | [15] 81.6% | [16] 79% | [18] 78.1%

CC[n+]1c(-c2ccccc2)c2cc(N)ccc2c2ccc(N)cc21
inactive: [1] 88.9% | [6] 20.9% | [9] 13.5% | [12] 63.5% | [13]; 10 µM 42% | [14] 54.4% | [15] 81% | [16] 60.4% | [17] 27.5% | [18] 23.7%
active: [2] 9.77% | [3] -88.5% | [4] -5.17% | [5] -2.55% | [8]; 10 µM -81.3% | [20] -42.9% | [10] -60.1% | [11] 1.88%

COc1cccc2c1cc([N+](=O)[O-])c1c(C(=O)O)cc3c(c12)OCO3
9.19% (active) and 88% (inactive): [15]
inactive: [1] 69.3% and 105% | [3] 79.4% and 106% | [4] 79.3% and 97.7% | [5] 60.2% and 96.7% | [6] 77.3% and 73.7% | [7] 78.9% and 104% | [8]; 10 µM 84.3% and 96.5% | [9] 70.4% and 99.2% | [20] 99.8% | [10] 94.4% and 104% | [11] 84.3% and 111% | [12] 76.5% and 87.8% | [13]; 10 µM 30.8% and 99.6% | [14] 39.1% and 96.1% | [16] 87.2% and 107% | [17] 45.8% and 77.6% | [18] 35.7% and 95.9% | [19] 28.1% and 76.3%
active: [2] 0.29% and -24.5% | [8]; 100 µM -19.4% and 0.694% | [13]; 100 µM -10.4% and -42.6%
